The record followed here is PubChem BioAssay (NCI).

Some test systems named below: NCI-H23 lung; NCI-H226 lung; NCI-H322M lung; HOP-62 NSCLC; NCI-H460 lung; HOP-92 NSCLC; NCI-H522 lung; A549/ATCC NSCLC; 786-0 renal; DU-145 prostate; K-562 leukemia; MALME-3M melanoma; MDA-MB-231 breast; RXF 393 renal; SF-268 CNS; SF-295 CNS; SF-539 CNS; UACC-257 melanoma; M14 melanoma.
Holding throughout (test): NCI-60 one-dose screen, 48 h (100 = growth as untreated, 0 = no growth, -100 = all killed)
What all share (settings): 10 µM unless noted

About 83,000 compounds went through this panel and 20% of them were active in at least one assay; those are over-represented in the sample as a whole.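 Cells were grown in 96-well plates and exposed to the test compound at a single concentration for 48 hours; results are reported as percent growth, with values below 10 considered active.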 A number with no mark means an inactive call. The source made the active and inactive calls.

Turning to `COc1cc(-c2ccc(-c3ccc(C(=N)N)nc3)s2)cc(OC)c1OC`, the growth in the assay on NCI-H23 lung is 72.2%; in the assay on NCI-H226 lung, 102%; in the assay with NCI-H322M lung, 70.3%; with HOP-62 NSCLC, 67.9%; in the assay with NCI-H460 lung, 25.7%; in the assay with HOP-92 NSCLC it was 49%. The growth is 77% with NCI-H522 lung; 61.3% in the assay with A549/ATCC NSCLC; 40.3% in the assay on 786-0 renal; 49.9% in the assay on DU-145 prostate; 5.58% (active) with K-562 leukemia; 24.7% in the assay with MALME-3M melanoma. Moreover, the growth in the assay on MDA-MB-231 breast is 44.2%; in the assay with RXF 393 renal it was 77.1%; in the assay with SF-268 CNS, 86.1%; in the assay with SF-295 CNS it was 40.1%; with SF-539 CNS it was 1.84% (active); in the assay with UACC-257 melanoma, 92.9%. Moreover, the growth in the assay on M14 melanoma is 43.1%.

For the molecule `CCc1c(C(=O)N[C@@H]2c3cc(Cl)ccc3CC[C@@H]2O)[nH]c(C)c1C(C)=O`, the growth in the assay with NCI-H23 lung is 100%; with NCI-H226 lung it was 76.5%; in the assay with NCI-H322M lung, 91.2%; in the assay with HOP-62 NSCLC, 72.1%; with NCI-H460 lung, 33.6%; in the assay on HOP-92 NSCLC, 84.1%. Also, the growth with NCI-H522 lung is 65.9%; with A549/ATCC NSCLC it was 62%; with 786-0 renal, 89.3%; with DU-145 prostate it was 94.5%; with K-562 leukemia, 69.7%; with MALME-3M melanoma, 110%. The growth is 84.2% in the assay on MDA-MB-231 breast; 92.3% in the assay on RXF 393 renal; 73.2% with SF-268 CNS; 64.7% in the assay with SF-295 CNS; 67% in the assay with SF-539 CNS; 80.2% with UACC-257 melanoma. Further, in the assay with M14 melanoma, the growth is 87.4%.

In the case of `CCCCCCCSc1ccc(C(=O)O)cc1`, the growth was 102% in the assay on NCI-H23 lung; 97.2% with NCI-H226 lung; 99.7% in the assay with NCI-H322M lung; 106% in the assay on HOP-62 NSCLC; 104% in the assay with NCI-H460 lung; 83.5% in the assay on HOP-92 NSCLC. Further, the growth in the assay with NCI-H522 lung is 100%; in the assay on A549/ATCC NSCLC it was 98.9%; with 786-0 renal, 100%; in the assay with DU-145 prostate, 119%; in the assay on K-562 leukemia it was 105%; in the assay on MALME-3M melanoma it was 111%. Besides, the growth in the assay with MDA-MB-231 breast is 112%; with RXF 393 renal, 94.4%; in the assay with SF-268 CNS it was 109%; in the assay with SF-295 CNS, 94.3%; in the assay on SF-539 CNS, 99.7%; with UACC-257 melanoma, 95.8%. For the same molecule, the growth with M14 melanoma is 113%.

Consider `CCCCCCCCn1cc(C2=C(c3coc4ccc(OC)cc34)C(=O)NC2=O)c2ccccc21`, for which the growth was 54.4% in the assay on NCI-H23 lung; -38.6% (active) with NCI-H226 lung; 99% in the assay with NCI-H322M lung; 116% with HOP-62 NSCLC; 101% with NCI-H460 lung; 94.2% in the assay with HOP-92 NSCLC. Further, the growth was 96.7% with NCI-H522 lung; 101% with A549/ATCC NSCLC; 104% in the assay on 786-0 renal; 106% in the assay on DU-145 prostate; 121% in the assay with K-562 leukemia; 89.5% in the assay with MALME-3M melanoma. The growth is 102% in the assay with MDA-MB-231 breast; 105% in the assay with RXF 393 renal; 97.2% with SF-268 CNS; 97.2% with SF-295 CNS; 95.7% in the assay on SF-539 CNS; 94.7% in the assay with UACC-257 melanoma. Moreover, the growth with M14 melanoma is 96.1%.

`O=C(Oc1ccc[nH]c1=O)c1cc([N+](=O)[O-])cc([N+](=O)[O-])c1`: the growth in the assay with NCI-H23 lung was 114%; in the assay with NCI-H226 lung, 104%; in the assay with NCI-H322M lung it was 98.6%; in the assay on HOP-62 NSCLC it was 97.2%; in the assay on NCI-H460 lung it was 111%; with HOP-92 NSCLC it was 146%. The growth with NCI-H522 lung was 116%; in the assay on A549/ATCC NSCLC, 77.3%; in the assay on 786-0 renal it was 101%; in the assay on DU-145 prostate, 123%; in the assay with K-562 leukemia it was 87.1%; in the assay with MALME-3M melanoma it was 156%. Besides, the growth in the assay on MDA-MB-231 breast was 114%; with RXF 393 renal, 83.3%; with SF-268 CNS, 116%; in the assay with SF-295 CNS, 113%; in the assay on SF-539 CNS, 99.3%; in the assay with UACC-257 melanoma, 19.7%. The growth in the assay with M14 melanoma is 101%.

As for `C=C(CNCCc1ccc(O)cc1)[C@@H]1CC[C@]2(COC3CCCCO3)CC[C@]3(C)[C@H](CC[C@@H]4[C@@]5(C)CCC(N)C(C)(C)[C@@H]5CC[C@]43C)[C@@H]12` (some centres not stated), the growth with NCI-H23 lung is -89.1% (active); with NCI-H226 lung, -59.1% (active); with NCI-H322M lung it was -95.1% (active); with HOP-62 NSCLC, -91.4% (active); in the assay with NCI-H460 lung, -84.2% (active); with HOP-92 NSCLC, -73.9% (active). For the same molecule, the growth with NCI-H522 lung was -84.3% (active); in the assay with A549/ATCC NSCLC it was -86.2% (active); in the assay on 786-0 renal, -79.4% (active); in the assay with DU-145 prostate, -88.9% (active); with K-562 leukemia it was -73% (active); with MALME-3M melanoma it was -83.9% (active). The growth was -92.2% (active) in the assay on MDA-MB-231 breast; -83.9% (active) in the assay with RXF 393 renal; -71.6% (active) in the assay on SF-268 CNS; -88% (active) with SF-295 CNS; -94.9% (active) with SF-539 CNS; -80.7% (active) with UACC-257 melanoma. Besides, in the assay on M14 melanoma, the growth is -88.6% (active).

As for `N#Cc1cccc(-c2nc3ccccn3c2NCCN2CCOCC2)c1`, the growth is 98.6% in the assay with NCI-H23 lung; 93.6% with NCI-H226 lung; 87.1% in the assay with NCI-H322M lung; 72.5% with HOP-62 NSCLC; 98.8% in the assay with NCI-H460 lung; 93% in the assay with HOP-92 NSCLC. The growth is 85.8% in the assay on NCI-H522 lung; 90.4% in the assay with A549/ATCC NSCLC; 96.1% with 786-0 renal; 106% with DU-145 prostate; 97.3% in the assay with K-562 leukemia; 108% in the assay on MALME-3M melanoma. The growth is 94.6% with MDA-MB-231 breast; 96.3% in the assay with RXF 393 renal; 90.3% in the assay on SF-268 CNS; 101% in the assay on SF-295 CNS; 92.2% in the assay with SF-539 CNS; 98.8% with UACC-257 melanoma. Also, in the assay on M14 melanoma, the growth was 89.9%.

As to `CN(C)c1ccc2cc(-c3ccc(Cl)c(Cl)c3)c(N)nc2c1`, the growth in the assay with NCI-H23 lung is 15.4%; with NCI-H226 lung, 42.3%; in the assay with NCI-H322M lung, 54.6%; with HOP-62 NSCLC it was 66.2%; with NCI-H460 lung it was 27.6%; in the assay with HOP-92 NSCLC it was 28%. In addition, the growth in the assay on NCI-H522 lung is 22%; in the assay with A549/ATCC NSCLC, 32.9%; in the assay with 786-0 renal, 55.4%; in the assay on DU-145 prostate, 56.2%; with K-562 leukemia it was 12.1%; in the assay on MALME-3M melanoma, 29.8%. The growth was 63.1% with MDA-MB-231 breast; 63% in the assay with RXF 393 renal; 50.1% with SF-268 CNS; 11.9% with SF-295 CNS; 48.5% in the assay on SF-539 CNS; 21.3% with UACC-257 melanoma. The growth in the assay on M14 melanoma is 25.5%.
